About 79,000 compounds went through this panel and 15% of them were active in at least one assay; those are over-represented in the sample as a whole. No stated cut-off is given here; in the data, active means growth inhibition above about 70%; inactive means the rest.
Legend:
[1] = NCI Yeast Anticancer Drug Screen. Data for the rad50 strain (AID 155);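 further: 0% = growth of vehicle-only cultures of the same strain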; conditions: S. cerevisiae rad50 strain growth inhibition; at 50.0 µM; hits give high values
How it was run: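 Inhibition values express reduced yeast growth in compound-treated cultures relative to vehicle-treated controls.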

[2] = NCI Yeast Anticancer Drug Screen. Data for the mec2-1 strain (AID 157); conditions: S. cerevisiae mec2-1 strain, at 50.0 µM, hits give high values
How it was run: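 Each compound was tested on mec2-1 yeast, a strain altered in DNA damage repair or cell cycle control. Growth inhibition is reported relative to vehicle.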

[3] = NCI Yeast Anticancer Drug Screen. Data for the sgs1 mgt1 strain (AID 161);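 further: 0% = growth of cultures given vehicle only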; conditions: S. cerevisiae sgs1 mgt1 strain, at 50.0 µM, hits give high values
How it was run: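 Test agents were incubated with a DNA-repair-mutant yeast strain. Growth was then read and compared against vehicle-treated controls.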

[4] = NCI Yeast Anticancer Drug Screen. Data for the cln2 rad14 strain (AID 165);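 further: 0% = growth equal to vehicle treated cultures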; conditions: S. cerevisiae cln2 rad14 strain, at 50.0 µM, hits give high values
How it was run: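 Test compounds were added to cln2 rad14 yeast cultures; inhibition of growth was then determined by comparison with vehicle treatment.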

[5] = NCI Yeast Anticancer Drug Screen. Data for the bub3 strain (AID 167); conditions: S. cerevisiae bub3 mutant strain, at 50.0 µM, hits give high values
How it was run: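 Steps: expose the mutant yeast strain to compound; grow alongside vehicle-treated cultures; measure growth; express inhibition against the vehicle cultures.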

[6] = NCI Yeast Anticancer Drug Screen. Data for the mlh1 rad18 strain (AID 175); conditions: S. cerevisiae mlh1 rad18 strain growth inhibition; at 50.0 µM; hits give high values
How it was run: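 Inhibition values reflect reduced growth of mutant yeast versus vehicle-treated controls following compound exposure; the mutations affect DNA damage repair.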

Measured: growth inhibition

CCCCNCCS
inactive: [1] 14.1% | [2] -14.6% | [3] 2.7% | [4] 6.9% | [5] -8.55% | [6] 8.5%

Cc1ccc(N2C(=O)CC3(CCCC3)C2=O)cc1Cl
inactive: [1] 14.6% | [2] -2% | [3] -6.05% | [4] 5.95% | [5] 5% | [6] 21.6%

Fc1ccccc1N=Cc1ccc(C=Nc2ccccc2F)cc1
inactive: [1] 3.85% | [2] -11.2% | [3] 23.9% | [4] 21.3% | [5] 45.6% | [6] 26.4%

CS/C(=C\c1ccc2ccccc2[n+]1C)N1CCN(CCCO)CC1
inactive: [1] 23.4% | [2] 10% | [3] 9.95% | [4] -20.6% | [5] -7.4% | [6] 38.1%

Cc1c(C)c2cc3ccc(Cl)cc3nc2c2ccccc12
inactive: [1] -7.65% | [2] -16.9% | [3] 2.75% | [4] -21.6% | [5] 2.9% | [6] 1.7%

Cc1ccc(S(=O)(=O)N2CCC(C(=O)O)(c3ccccc3)CC2)cc1
inactive: [1] -14.9% | [2] -0.9% | [3] -35.4% | [4] -88.5% | [5] -56.2% | [6] -9.45%

O=[N+]([O-])c1ccc(F)cc1
inactive: [1] -1.3% | [2] 5.25% | [3] 2.3% | [4] -17.4% | [5] 7.15% | [6] 4.75%

COC(=O)C1CCC(=O)N1C(c1ccc(OC)cc1)c1ccc(OC)cc1 (stereo unspecified)
inactive: [1] -26.6% | [2] 25.6% | [3] 13.4% | [4] 12.6% | [5] 8.3% | [6] 6.7%

CC(C)[C@H]1CC[C@@](C)(C(=O)O)C1
inactive: [1] 12.4% | [2] 7.5% | [3] 15.2% | [4] 5.8% | [5] 23.4% | [6] 16.4%

O=C(Nc1ccccc1F)OCCCl
inactive: [1] 11.8% | [2] -23.6% | [3] 6.55% | [4] 1.45% | [5] 3.55% | [6] 4.4%

COc1cc(-c2cc(=O)c3c(O)c(OC)c(OC)cc3o2)ccc1O
inactive: [1] -34.3% | [2] -40.2% | [3] -28.5% | [4] -22.1% | [5] -36.6% | [6] -41.5%

COc1ccc(S(=O)(=O)c2ccc(F)cc2)cc1
inactive: [1] -22.1% | [2] -14.2% | [3] -3.65% | [4] -5.8% | [5] -12.7% | [6] -21.4%

C/C=C(/C(=O)NC(N)=O)C(C)C
inactive: [1] -3.65% | [2] 3.15% | [3] -20.1% | [4] -48.3% | [5] -2.55% | [6] -2.85%

Fc1ccc2cc3cccc[n+]3cc2c1
inactive: [1] 27.1% | [2] 7.05% | [3] 32.4% | [4] 14.4% | [5] 10.1% | [6] 2.35%

CC(=O)OC1CCC2(C)C(CCC3C2CCC2(C)C(C(C)C(=O)O)CCC32)C1 (stereo unspecified)
inactive: [1] -10.7% | [2] 1.85% | [3] 1.45% | [4] 10.8% | [5] -3.6% | [6] 3.9%

Cc1c(C(=O)CSc2nc3ccccc3c(=O)n2-c2ccccc2)c(=O)n(-c2ccccc2)n1C
inactive: [1] -9.1% | [2] 0.45% | [3] -18.1% | [4] 37.7% | [5] -11.3% | [6] -12.9%

CCOC(=O)C1CN(CCCN2CC(C(=O)OCC)C(=O)C2=O)C(=O)C1=O (stereo unspecified)
inactive: [1] 9.9% | [2] 7.25% | [3] 3.5% | [4] 24.1% | [5] 9.95% | [6] -3.95%

NC(Cc1ccsc1)C(=O)O (stereo unspecified)
inactive: [1] 0.15% | [2] 10.7% | [3] -22.7% | [4] -45.2% | [5] 20.5% | [6] -30.8%

CC1(C)[C@H]2CC[C@@]1(C)C(=O)[C@H]2[N+](=O)[O-]
inactive: [1] 4.25% | [2] -20.2% | [3] -1.8% | [4] 7.85% | [5] -9.15% | [6] 8.75%

O=C1NNCc2c1sc1ccccc21
inactive: [1] 0.25% | [2] -4.15% | [3] -17.4% | [4] -41.3% | [5] -11.7% | [6] 4.6%

CC(=O)c1ccc(Cl)c(Cl)c1
inactive: [1] -3.6% | [2] -0.5% | [3] -3.75% | [4] 14.9% | [5] 4.7% | [6] -15.3%
